D3 antag: antagonists of human D3 dopamine receptor; P35462; D3R cells, DiscoveRx beta-arrestin luminescence, antagonist mode; stronger effect = lower value; max response, negative = inhibition, %; hit rate 2.5% among 360,000; AID 652054; in the data active means max response below about -50%; inconclusive means no clear call, values can overlap the other calls
Target sequence (P35462 whole entry, looked up): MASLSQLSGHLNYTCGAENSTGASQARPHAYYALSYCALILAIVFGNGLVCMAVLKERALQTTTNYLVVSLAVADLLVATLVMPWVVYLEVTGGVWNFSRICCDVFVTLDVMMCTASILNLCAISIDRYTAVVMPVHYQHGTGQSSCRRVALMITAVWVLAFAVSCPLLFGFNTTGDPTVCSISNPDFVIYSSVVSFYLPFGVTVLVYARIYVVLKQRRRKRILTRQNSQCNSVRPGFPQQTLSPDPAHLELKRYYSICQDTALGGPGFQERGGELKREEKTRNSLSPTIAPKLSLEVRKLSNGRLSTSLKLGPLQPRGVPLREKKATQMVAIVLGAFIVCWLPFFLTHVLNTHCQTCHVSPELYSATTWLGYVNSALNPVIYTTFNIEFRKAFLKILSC
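Cells expressing the human receptor were seeded at 1500 cells/well, incubated overnight at 37 degrees C in 5% CO2, then exposed to library compounds with dopamine controls for 90 minutes at 37 degrees C before luminescent detection.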
D1 antagonist: human D1 dopamine receptor antagonism; HEK293 TREx D1 cells, calcium flux, dopamine EC80; stronger effect = lower value; activity change, negative = inhibition, % at 10 µM; hit rate 3.2% among 360,000; in the data active means activity change below about -30%
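Antagonism measured as reduced calcium response to an EC80 dopamine addition following 180 s compound pre-read; cells were inducible HEK293 Trex D1 plated overnight at 30 C, read kinetically at 1 cycle/sec.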
D1 ag: agonists of human D1 dopamine receptor. P21728. HEK293 T-REx D1 cells, calcium flux, agonist mode. activation, % at 2 µM. hit rate 1% among 360,000; in the data active means activation above about 30%
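Agonism was scored from calcium flux recorded over 180 s (1 read/s) after pintool compound addition, following a 10-cycle baseline. Cells were inducible force-coupled HEK293 TREx D1, plated overnight at 30 C and loaded with no-wash calcium dye.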
D3 ag: activates the human D3 dopamine receptor; P35462; D3R DiscoveRx beta-arrestin cells, luminescence, 90 min; max activation, %; hit rate 0.58% among 410,000; AID 652048; in the data active means max activation above about 30%
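Agonist mode: compounds and dopamine controls were applied to plated cells for 90 min at 37 degrees C after an overnight attachment at 1500 cells/well. Luminescent read-out followed 30 - 60 minutes at room temperature with DiscoveRx detection reagent.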
D1 potentiator: potentiators of human D1 dopamine receptor. hit rate 0.036% among 360,000. HEK293 TREx D1 cells, calcium flux, dopamine EC20 potentiation. potentiation, % at 10 µM. P21728; in the data active means potentiation above about 30%
Each line names hits and unclear results; the compound was inactive in the other large screens; ! = not active in a repeat. Rows were chosen to be rich in hits. Some 6.1% of all compounds tested hit in one or more screens of this group.

Cc1ccc(NC(=O)C(=O)NCc2ccc(/C=C(/C#N)C(=O)NCc3cccnc3)o2)cc1	D3 antag inconclusive
COC(=O)c1cc(CN2CCN(c3ccccc3)CC2)ccc1O	D3 antag -56.4
COc1ccccc1NC(=O)c1ccc(-n2cncn2)nc1	D3 ag 30.7
CCCN(CCC)C(=O)Cn1c(=O)n(-c2ccc(CC)cc2)c(=O)c2c3c(sc21)CCC3	none (no result: D3 antag)
C/C(=C\c1ccco1)CN1CCN(Cc2ccc(C)o2)C(CCO)C1 (stereo unspecified)	D3 antag -69.6
CN(C)S(=O)(=O)c1cccc(COC(=O)c2cc([N+](=O)[O-])ccc2N2CCOCC2)c1	D1 antagonist -39
CC(=O)c1ccc(OCCCC(=O)NC2CCCc3ccccc32)cc1 (stereo unspecified)	D1 antagonist -32
Cc1cccc(NC(=O)CN2C(=O)C3(SCC(=O)N3c3ccccc3)c3ccccc32)c1 (stereo unspecified)	D1 antagonist -36 (no result: D3 antag)
Cc1ccc(S(=O)(=O)Nc2c(C)n(C)n(-c3ccccc3)c2=O)cc1C(=O)NCc1ccccn1	D1 antagonist -34
COC(=O)c1ccc(NC(=O)c2ccc(NC(=O)c3ccco3)cc2)cc1	none
Cc1ccc(OCC(O)CN2CCN(CC(O)COc3ccc(C)cc3)CC2)cc1 (stereo unspecified)	D3 antag inconclusive
COc1ccc(-c2cc(C(=O)Nc3c(C(=O)c4ccc(C)cc4)oc4ccccc34)no2)cc1	none (no result: D3 antag)
O=C(CCc1ccccc1)NC(NC(=S)Nc1cccc(Cl)c1)C(Cl)(Cl)Cl (stereo unspecified)	none
Cn1cc(S(=O)(=O)N2CCCCCC2)cc1C(=O)N1CCN(c2ccccc2F)CC1	none (no result: D3 antag)
CCOc1ccc(NC(=O)CCSc2nc(-c3ccc4c(c3)OCO4)cc(C(F)(F)F)n2)cc1	none (no result: D3 antag)
COc1ccc(N=Cc2c(O)n(-c3cccc(C)n3)c(=O)c3ccccc23)cc1	none
O=C(Nc1cccs1)Nc1cc(C(F)(F)F)ccc1Cl	none (no result: D3 antag)
Cc1noc(C)c1S(=O)(=O)N1CCCC(C(=O)NCCc2ccc(Cl)cc2)C1 (stereo unspecified)	D3 antag -72
CCOC(=O)c1c(C)[nH]c(C)c1S(=O)(=O)N1CCC(C(=O)Nc2ccccc2CC)CC1	D1 antagonist -37 (no result: D3 antag)
CCOC(=O)c1c(C)[nH]c(C)c1S(=O)(=O)N1CCN(c2ccccc2OC)CC1	none (no result: D3 antag)
c1ccc(CN2c3ccccc3-c3nc4ccccc4n3C2c2ccccn2)cc1 (stereo unspecified)	none
COc1ccc(C2C(C#N)=C(N)OC3=C2C(=O)CC(C)(C)C3)cc1OC (stereo unspecified)	none
COc1cc(CNc2ccc3[nH]c(=O)[nH]c3c2)ccc1OCc1ccc(F)cc1Cl	D3 ag 35!
CCCC(=O)Nc1ccc(NC(=O)CCc2ccccc2)cn1	D3 antag -56
O=C(/C=C/c1ccc(Cl)cc1)NC(=S)Nc1ccc(CN2CCOCC2)cc1	D3 antag -64.7
COc1cc2c(cc1OC)CN(CCC(=O)c1ccc(Br)cc1)CC2	D3 antag -52.9
COc1cccc(CC(=O)N2CCN(c3ccccc3[N+](=O)[O-])CC2)c1	D1 antagonist -40
CCOC(=O)N1CCC(N2CCCC(C(=O)c3cc(F)ccc3OC)C2)CC1 (stereo unspecified)	D3 antag -68
CN1CCN(C(=O)c2cc3ccccc3oc2=O)CC1	none
CCOc1ccc(N(C(=O)c2ccc(Cl)cc2)S(=O)(=O)c2ccc3c(c2)n(C)c(=O)n3C)cc1	none (no result: D3 antag)
O=C(NCCCO)c1cc2ccccc2[nH]1	none
COc1ccccc1NC(=O)Cn1cc(C(=O)c2ccncc2)c(=O)c2cc(C)ccc21	none (no result: D3 antag)
O=C(CCN1C(=O)c2ccccc2C1=O)NCCC1=CCCCC1	none
O=C1OC2(c3ccccc31)c1cc(I)c(O)c(I)c1Oc1c2cc(I)c(O)c1I	D1 antagonist -42, D1 ag 411 (no result: D3 antag)
COc1ccc(Cc2nc3ccc(C(=O)NCCc4ccc(Cl)cc4)cc3o2)cc1	none (no result: D3 antag)
CCOC(=O)C1CCN(Cc2ccc(OCc3ccccc3)cc2)CC1	none
CCOC(=O)Cn1c(=O)oc2cc(S(=O)(=O)N3CCN(c4ccccc4OC)CC3)ccc21	none (no result: D3 antag)
CCOc1ccc([C@@H]2CC=C(C(=O)O)[C@H](c3ccc(Cl)cc3)N2S(=O)(=O)c2ccc(C)cc2)cc1	D3 antag -72.8
CC(=O)Nc1cccc(C(=O)OCC(=O)NC(=O)Cc2ccccc2)c1	D1 antagonist -33
Cc1ccc(-c2cc(-c3ccccc3)c(C#N)c(Br)n2)cc1	none
Cc1ccc2c3c(cccc13)-c1ccccc1C2=O	none
Cc1cc(OC(C)C(=O)N(Cc2ccc(N(C)C)cc2)Cc2ccco2)ccc1Cl (stereo unspecified)	none (no result: D3 antag)
O=C(NC1CCCCC1)c1ccc(CS(=O)Cc2ccccc2Cl)o1 (stereo unspecified)	D1 antagonist -64
COc1cc(/C=N/NC(N)=S)cc(Br)c1OCc1ccccc1F	D3 antag -51
Cn1ccc2cc(-c3ccc4ncnc(NCc5cccnc5)c4c3)ccc21	none (no result: D3 antag, D3 ag)
CCCC(C)NC(=O)c1cccc(Oc2ccccc2)c1 (stereo unspecified)	D1 ag 33
CCOc1ccccc1Nc1sc(C(=O)c2ccc(Cl)cc2)c(N)c1C#N	none (no result: D3 antag)
N#C/C(=C\c1ccc[nH]1)C(=O)Nc1ccccc1F	D1 antagonist -31
Cc1cc(C(=O)Cn2ncc(Cl)c(Cl)c2=O)c(C)n1CC(F)(F)F	D3 antag -59
CC(=O)c1ccc(OCCCN2CCCCC2)cc1	D3 antag -72
CCOC(=O)c1ccc(Nc2cc(-c3ccccc3)nc(C)n2)cc1	none (no result: D3 antag)
COc1cccc(/C=C2/CCC(CN(C)C)C2=O)c1 (stereo unspecified)	D3 antag -69 (no result: D1 antagonist, D1 ag, D1 potentiator)
Cc1ccc2nc(-c3ccc(Cl)c(NC(=O)COc4ccc([N+](=O)[O-])cc4)c3)oc2c1	none (no result: D3 antag)
COC(=O)c1ccc(/C=C(\C#N)c2nc3ccccc3s2)cc1	D1 ag 55.8
O=C(/C(=C/c1ccc(Cl)cc1)c1nc2ccccc2[nH]1)c1ccccc1	D3 antag -74.8
Nc1nn(-c2ccccc2)c(N)c1N=Nc1ccc2c(c1)OCO2	D1 antagonist -45
O=C(COC(=O)/C=C/c1cccc([N+](=O)[O-])c1)Nc1ccc(Cl)cn1	D1 antagonist -49.3
COc1cc(C2C(=O)N(C3CCCCCC3)CC(=O)N2CCC2=CCCCC2)ccc1OC(C)C (stereo unspecified)	none (no result: D3 antag)
Cc1cc(OCC(=O)N2CCOCC2)c(C(C)C)cc1Cl	D3 antag -77
O=C(CN1CCN(c2ccccn2)CC1)Nc1ccc(Cl)c(C(F)(F)F)c1	D3 antag -66

Bioassay records (PubChem)
